# From PubChem BioAssay AID1851 (National Center for Advancing Translational Sciences (NCATS), 2009)
# In all, about 16,000 compounds went through this assay and about 5,100 (32%) were called active. Roughly 25% stayed inconclusive and do not appear here. Some of the results follow. Unmarked numbers belong to inactive results. Calls follow the shape of the dose curve; as a rule, active = well fitted curve in the direction sought with a large enough effect; inconclusive = small, poorly fitted or top-dose-only effect, or effect the other way; inactive = no such curve, though single readings can be large or run the other way.
# Biological target: Cytochrome P450 3A4 (Homo sapiens) (UniProt P08684)
# Sequence (P08684 whole entry, looked up): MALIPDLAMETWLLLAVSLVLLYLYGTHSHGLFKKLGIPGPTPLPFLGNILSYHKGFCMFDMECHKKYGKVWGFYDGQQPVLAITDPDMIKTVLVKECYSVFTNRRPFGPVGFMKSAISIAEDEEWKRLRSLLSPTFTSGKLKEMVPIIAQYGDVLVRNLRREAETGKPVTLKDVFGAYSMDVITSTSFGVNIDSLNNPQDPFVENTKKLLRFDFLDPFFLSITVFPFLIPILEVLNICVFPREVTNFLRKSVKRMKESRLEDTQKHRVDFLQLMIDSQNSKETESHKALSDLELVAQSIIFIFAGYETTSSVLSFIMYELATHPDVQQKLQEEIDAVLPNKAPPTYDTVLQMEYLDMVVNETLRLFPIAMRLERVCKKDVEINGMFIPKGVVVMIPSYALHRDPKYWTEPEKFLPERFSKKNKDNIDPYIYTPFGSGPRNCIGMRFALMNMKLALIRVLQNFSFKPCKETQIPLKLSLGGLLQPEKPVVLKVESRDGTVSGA
# Assay: Cytochrome panel assay with activity outcomes
# Details: recombinant CYP, pro-luciferin dealkylation, luminescence, p450-cyp3a4; series mostly up to 57.1 µM
# % is scaled to controls: 0 for no effect and ±100 for the full control effect.
Structure (SMILES),AC50,"activity, negative = inhibition"
COc1cccc(C2=CC(c3ccccc3)n3nnnc3N2)c1 (stereo not drawn),inactive,
CCOC(=O)n1ccn(C)c1=S,inactive,
[Cu].[O-]/N=C1/C(=[OH+])Nc2ccccc21.[O-]Nc1c(O)[nH]c2ccccc12,,1.34% [at 11.4 µM]
COc1ccccc1-c1cncnc1NCc1cnc(C)cn1,1.26 µM (active),
CC(C)NC[C@@H](O)COc1ccc(COCCOC(C)C)cc1,inactive,
Cn1c(=O)c2nc(-c3ccccc3)oc2c2ccccc21,12.6 µM (active),
CN1CCN(C2CC(=O)N(Cc3ccc(N4CCCC4=O)cc3)C2=O)CC1 (stereo not drawn),inactive,
Cc1cccc(CNc2cc(-c3cccc(C#N)c3)ncn2)c1,7.94 µM (active),
CN(C)CCC=C1c2ccccc2CCc2ccccc21,inactive,
CN(C)S(=O)(=O)Oc1ccsc1C(=O)Nc1ccc(Cl)cc1,15.8 µM (active),
Cc1ccc(S(=O)(=O)N(CCCN2CCCC2=O)Cc2cc3c(C)ccc(C)c3[nH]c2=O)cc1,1.12 µM (active),
CCNc1ncc2ncc(=O)n(C3CC3)c2n1,inactive,
CCCCCOC(=O)c1c(N)n(CCOC)c2nc3ccccc3nc12,8.91 µM (active),
CCCS(=O)(=O)N1CCN(CC2CC=CCC2)CC1 (stereo not drawn),inactive,
C[C@@H](N)C(=O)O,inactive,
CCN(CC)CCc1nc(-c2ccccc2)no1,,-1.29% [at 25.6 µM]
O=C1Nc2ccc(F)cc2C12Nc1ccccc1-c1nnc(SCc3ccccc3F)nc1O2 (stereo not drawn),15.8 µM (active),
Cc1ccc(/C=C/C(=O)c2nc3ccccc3[nH]2)cc1,,-18.1% [at 2.29 µM]
O=C(N/N=C\c1ccc2c(c1)CCC2)c1ccccc1O,,-19.2% [at 11.4 µM]
CCNS(=O)(=O)c1ccc(NS(C)(=O)=O)cc1,inactive,
O=C(c1cccc(F)c1)N1CCC[C@@]2(CCN(c3ccccc3)C2)C1,6.31 µM (active),
COc1ccc(CNc2nc(-c3ccc4c(c3)OCO4)nc3ccccc23)c(OC)c1,1.26 µM (active),
Cn1cc(C(=O)c2cccc(Cl)c2Cl)cc1C(=O)O,inactive,
COCc1cc(=O)[nH]c2cc(NC(=O)C(F)(F)F)c(C)cc12,,-1.96% [at 11.4 µM]

Structure (SMILES),AC50,"activity, negative = inhibition"
CCOC(=O)N1CCN(C(=O)c2cnc3n(c2=O)CCS3)CC1,inactive,
COc1ccccc1Nc1nc(-c2sc(NC(=O)c3ccc([N+](=O)[O-])cc3)nc2C)cs1,8.91 µM (active),
CC1(C)[C@@H]2CC[C@]1(C)[C@@H](OC(=O)/C=C\c1ccccc1)C2,,-9.57% [at 11.4 µM]
COCCN1CN=C(Nc2nc3ccccc3s2)NC1,inactive,
COc1ccc(C(=O)NC(C)c2cc(OC)c(OC)cc2Br)cc1 (stereo not drawn),0.501 µM (active),
CCC/C=C(\CCC)C(NS(=O)(=O)CC12CCC(CC1=O)C2(C)C)c1ccc(C(=O)OC)cc1 (stereo not drawn),3.98 µM (active),
CC(C)c1ccc(/C(C(=O)O)=C(\O)C(=O)O)cc1,,-12.9% [at 11.4 µM]
CC(C)NC(=O)N1CC[C@@]2(CCCN(C(=O)c3cc(C(F)(F)F)cc(C(F)(F)F)c3)C2)C1,15.8 µM (active),
CS[C@@H](CC(=O)O)C(=O)O,,-17% [at 11.4 µM]
COc1ncc2nc(-c3cccs3)c(=O)n(-c3ccccc3)c2n1,inactive,
COc1ccc(-c2noc(C3CCCN(C(=O)c4ccccc4OC)C3)n2)cc1OC (stereo not drawn),5.01 µM (active),
COc1ccc(C(=O)N2CCC3(CCCN(C)C3)CC2)cc1,inactive,
CC(C)Cn1c(C(C)C)nc([N+](=O)[O-])c1S(=O)(=O)c1ccc(F)cc1,4.47 µM (active),
COCCNc1nc(-c2cccc(OC)c2)nc2ccccc12,5.01 µM (active),
Cc1ccc(S(=O)(=O)Oc2cc(S(=O)(=O)O)cc3cc(S(=O)(=O)O)cc(N)c23)cc1,,0.193% [at 11.4 µM]
CC(C)(C)OC(=O)NCCc1nnc(SCC(=O)Nc2cccc(Cl)c2)o1,11.2 µM (active),
O=C(Oc1ccccc1)N1CCC2(CCCN(c3ccccn3)C2)CC1,25.1 µM (active),
Nc1ccn([C@H]2O[C@@H](COP(=O)(O)O)[C@@H](O)[C@H]2O)c(=O)n1,,-4.22% [at 11.4 µM]
Cc1cc(-c2ccc(Cl)cc2)oc(=O)c1NC(=O)c1ccccc1,inactive,
CCOC(=O)N/N=C1/C[C@@H](O)[C@@H](O)[C@@H]2[C@@H]3C(=O)N(Cc4ccccc4)C(=O)[C@H]3CC[C@@H]12,,-18.3% [at 11.4 µM]
CCC(C)NC(=O)CCS(=O)(=O)c1ccc(Br)s1 (stereo not drawn),0.891 µM (active),
Cn1c(=O)n(C)c2cc(S(=O)(=O)O)ccc21,inactive,
CC(C)NC[C@H](O)c1ccc2ccccc2c1,inactive,
CC1CCCC(NC(=O)c2n[nH]c(=O)c3ccccc23)C1C (stereo not drawn),12.6 µM (active),

Structure (SMILES),AC50,"activity, negative = inhibition"
CN(C)CCNC(=O)C(C(=O)c1ccc(F)cc1)n1ccccc1=O (stereo not drawn),inactive,
Cc1ccc(CNC(=O)C2(NC(=O)Nc3ccc(C)cc3)CCCCC2)cc1,2.51 µM (active),
O=c1c(-c2ccc(F)cc2)nc2cnc(N3CCOCC3)nc2n1C[C@H]1CCCO1,inactive,
COc1ccc(C(=O)N2CCC[C@@]3(CCN(Cc4ccccc4)C3)C2)cc1,10 µM (active),
C[n+]1ccccc1/C=N\O,inactive,
Cc1ccc(CS(=O)(=O)CCC(=O)N2CCOCC2)cc1,inactive,
O=C(O)[C@H](CCc1ccccc1)N1C(=O)c2ccccc2C1=O,,9.26% [at 11.4 µM]
CCCCCCc1nc2ccccc2c(=O)n1NC(=O)c1c(O)c2c(n(CC(C)C)c1=O)CCCC2,,10% [at 2.29 µM]
COc1ccc2[nH]cc(CCNc3cc(-c4cccc(C#N)c4)ncn3)c2c1,3.98 µM (active),
CC1(C)CC(=O)C2=C(C1)Nc1cc3c(cc1C2c1ccc(F)cc1)OCO3 (stereo not drawn),1 µM (active),
CC(C)=CCC/C(C)=C/CO/N=C1/C[C@@H](O)[C@@H](O)[C@@H]2[C@@H]3C(=O)N(C(C)(C)C)C(=O)[C@H]3CC[C@H]12,,-7.78% [at 11.4 µM]
CC(C)OC(=O)C(C#N)c1nc2ccccc2nc1N1CCN(Cc2ccccc2)CC1 (stereo not drawn),inactive,
O=S(=O)(c1ccccc1)N1CCC[C@@]2(CCN(c3ccncc3)C2)C1,3.98 µM (active),
COc1ccc2c(c1)Cc1cc(N=[N+]([O-])c3ccc4c(c3)Cc3cc(OC)ccc3-4)ccc1-2,5.01 µM (active),
O=C(O)CSc1ccn(Cc2ccccc2)c1,,-1.15% [at 11.4 µM]
Cn1c(=O)n(CC#N)c2ccccc21,,-1.21% [at 2.29 µM]
N#Cc1ccc(-c2ccc(F)cc2)nc1Oc1ccc(Cl)c(Cl)c1,inactive,
CCOc1cc(C2CC(=O)c3c(ccc4ccccc34)N2)ccc1O (stereo not drawn),10 µM (active),
Cc1ccc2c(c1)N[C@H](c1ccc(C(=O)O)cc1)c1cccn1-2,0.0501 µM (active),
N#Cc1cccc(NC(=O)N2CCCC3(CCN(C(=O)c4cccc(F)c4)CC3)C2)c1,15.8 µM (active),
Cc1ccc(C)c(NC(=O)C2(C)CC3c4ccccc4C2c2ccccc23)c1 (stereo not drawn),2.24 µM (active),
COc1ccc(NC(=S)N2CCN(C/C=C/c3ccccc3)CC2)cc1OC,17.8 µM (active),
COc1ccc(OC)c(C2C3=C(COC3=O)Nc3cc4c(cc32)OCO4)c1 (stereo not drawn),7.08 µM (active),
CC12CC[C@@H]3c4ccc(OP(=O)(O)O)cc4CCC3C1CCC2=O (stereo partly drawn),,5.91% [at 11.4 µM]

Structure (SMILES),AC50,"activity, negative = inhibition"
Cc1c(NC(=O)/C=C/C(=O)O)cccc1[N+](=O)[O-],inactive,
COc1ccccc1CN1CCC2(CC1)CCN(C(=O)c1c(C)noc1C)CC2,inactive,
Cc1cccc(CNc2nc(-c3ccccc3CN(C)C)nc3ccccc23)c1,10 µM (active),
NC1CCN(c2cccc(Cl)n2)CC1,inactive,
O=C(CSCc1cccc(Cl)c1)NCc1ccc2c(c1)OCO2,1.12 µM (active),
O=C(Nc1ccccc1)N1CCC2(CC1)CCN(C(=O)c1cnccn1)CC2,inactive,
O=C(O)c1cc2ccccc2c(Cc2cc3ccccc3c(C(=O)O)c2O)c1O (tested in a mixture with another compound),inactive,
COc1cc(OC)c(C2C(C(=O)Nc3ccc(C)cc3C)=C(C)Nc3ncnn32)cc1OC (stereo not drawn),8.91 µM (active),
O=C(CCN1C(=O)c2ccccc2C1=O)Oc1ccc2ccccc2c1,inactive,
O=C(CSC1=NCCS1)N1CCN(c2ccc(Cl)cc2)CC1,15.8 µM (active),
Clc1cccc(Oc2cnc3ccccc3n2)c1,inactive,
Cc1ccc(-c2ccc(=O)n(CC(=O)NCCN(C)C)n2)cc1,inactive,
Cc1ccccc1-c1cncnc1Nc1ccc(F)cc1,0.2 µM (active),
N#CCCn1c(=O)cnc2cnc(N3CCNCC3)nc21,inactive,
CC(=O)C[C@H](c1ccc([N+](=O)[O-])cc1)c1c(O)c2ccccc2oc1=O,inactive,
CCOC(=O)c1c(O)[nH]c(=O)c(CC)c1C,,-7.96% [at 11.4 µM]
C[N+]1(CC(=O)OCCCc2ccccc2)CCOCC1,inactive,
CCCc1nnc(SCC(=O)N2C(C)CCCC2C)n1CCCOC (stereo not drawn),,8.82% [at 2.29 µM]
Nc1nc(=O)c2[nH]cnc2n1O,,-2.96% [at 11.4 µM]
CCCC(=O)Nc1c(C)n[nH]c1C,inactive,
COc1ccc2[nH]cc(CCNc3ncnc4ccc(-c5ccccc5C#N)cc34)c2c1,2 µM (active),
